# Data reported in PMC11062922 (Nature Chemical Biology, 2023).
# Read-outs that look alike come from different tables or passages of the source.
# Tests used:
# Set-up in all cases: species or system human, MV4-11 + K-562 + COLO205 + SK-N-BE2 + OVCAR-8
# ATR = details: read-out: apparent Kd, n = 1
# DJA1 = tested on: T1, DJA1; details: read-out: apparent Kd, n = 1
# T1 construct: gene DNAJA1
# IRAK4 = details: read-out: apparent Kd, compound concentrations: 100 nM and 1000 nM (sheet 'Samples'), n = 1
# NLK = details: read-out: apparent Kd, n = 1
# STK26 = details: read-out: apparent Kd, compound concentrations: 100 nM and 1000 nM (sheet 'Samples'), n = 1
# JAK2 = details: read-out: apparent Kd, n = 1
# ACAD11 = details: read-out: apparent Kd, n = 1
# ACVR1 = details: read-out: apparent Kd, n = 1
# CDC7 = details: read-out: apparent Kd, n = 1
# CDK5 = details: read-out: apparent Kd; compound concentrations: 100 nM and 1000 nM (sheet 'Samples'), CATDS: 1.15516504850929E-2; n = 1
# MAP4K1 = details: read-out: apparent Kd, compound concentrations: 100 nM and 1000 nM (sheet 'Samples'), n = 1
# ULK3 = details: read-out: apparent Kd, n = 1
# NQO2 = details: read-out: apparent Kd, n = 1
# PIK3CA = details: read-out: apparent Kd, n = 1
# ICK = details: read-out: apparent Kd, compound concentrations: 100 nM and 1000 nM (sheet 'Samples'), n = 1
# JAK1 = details: read-out: apparent Kd; compound concentrations: 100 nM and 1000 nM (sheet 'Samples'), CATDS: 1.5080552204992799E-2; n = 1
# CDK6 = details: read-out: apparent Kd, compound concentrations: 100 nM and 1000 nM (sheet 'Samples'), n = 1
# MAPKAPK2 = details: read-out: apparent Kd; compound concentrations:100 nM and 1000 nM (sheet 'Samples'); n = 1
# [1] = compound concentrations:100 nM and 1000 nM (sheet 'Samples')
smiles,measurement,setting,value
CCn1c(-c2cccnc2O)nc2cnccc21 [SB-736715],potency estimated from few doses,"ATR; compound concentrations: 100 nM and 1000 nM (sheet 'Samples'), CATDS: 1.78741670317108E-2",919 nM
same,potency estimated from few doses,"DJA1; compound concentrations: 100 nM and 1000 nM (sheet 'Samples'), CATDS: 1.9156343081097999E-2",812 nM
same,potency estimated from few doses,IRAK4; CATDS: 1.2053772539955101E-2,2160 nM
same,potency estimated from few doses,"NLK; compound concentrations: 100 nM and 1000 nM (sheet 'Samples'), CATDS: 1.3463251782528499E-2",1640 nM
same,potency estimated from few doses,STK26; CATDS: 1.4283028006721699E-2,1440 nM
CN(C)CCNC(=O)Nc1ccc(N(C)c2ccnc(Nc3ccc(CS(C)(=O)=O)cc3)n2)cc1.Cl [GW830900A],potency estimated from few doses,JAK2; [1],1050 nM
NC(=O)c1cc(-c2ccccc2)cc2c(C3CCNCC3)c[nH]c12 [GSK301362A],potency estimated from few doses,DJA1; [1],1130 nM
CNCc1ccc(-c2cc(-c3nc(-c4ccc(S(=O)(=O)C(C)C)cc4)cnc3N)on2)cc1 [VE-822],potency estimated from few doses,ACAD11; [1],321 nM
same,potency estimated from few doses,ACVR1; [1],81 nM
same,potency estimated from few doses,"ATR; compound concentrations: 100 nM and 1000 nM (sheet 'Samples'), CATDS: 0.44999345055434797",7.76 nM
O=C1N=C(NCc2cccs2)O/C1=C\c1ccc2ncccc2c1 [RO4624208-000],potency estimated from few doses,"CDC7; compound concentrations: 100 nM and 1000 nM (sheet 'Samples'), CATDS: 4.51819013017992E-2",2100 nM
O=C(O)C(F)(F)F.O=c1[nH]ccc2nc(N[C@@H]3CCNC3)nc(Nc3ccc4c(c3)S(=O)(=O)CC4)c12 [GSK2181306A],potency estimated from few doses,"ACAD11; compound concentrations: 100 nM and 1000 nM (sheet 'Samples'), CATDS: 2.2275059319964801E-2",145 nM
same,potency estimated from few doses,"CDC7; compound concentrations: 100 nM and 1000 nM (sheet 'Samples'), CATDS: 3.8653220202105501E-2",57.1 nM
same,potency estimated from few doses,CDK5,571 nM
same,potency estimated from few doses,"JAK2; compound concentrations: 100 nM and 1000 nM (sheet 'Samples'), CATDS: 1.0295673104193499E-2",781 nM
same,potency estimated from few doses,MAP4K1; CATDS: 1.18408436386705E-2,536 nM
same,potency estimated from few doses,"ULK3; compound concentrations: 100 nM and 1000 nM (sheet 'Samples'), CATDS: 1.2312862576378401E-2",487 nM
Cc1cc(-c2ccnc(Nc3cccc(C#N)c3)n2)cc(C)c1O [GSK1440913A],potency estimated from few doses,"ACAD11; compound concentrations: 100 nM and 1000 nM (sheet 'Samples'), CATDS: 0.11808512095338899",425 nM
Cc1ccccc1C1=C(c2cn(C)c3ccccc23)C(=O)NC1=O [RO0317612-000],potency estimated from few doses,"DJA1; compound concentrations: 100 nM and 1000 nM (sheet 'Samples'), CATDS: 0.15228633777300399",952 nM
c1ccc(-c2n[nH]cc2Nc2ccnc3ccccc23)nc1 [GW694077X],potency estimated from few doses,"ACAD11; compound concentrations: 100 nM and 1000 nM (sheet 'Samples'), CATDS: 2.4414312635225699E-2",1600 nM
same,potency estimated from few doses,"NQO2; compound concentrations: 100 nM and 1000 nM (sheet 'Samples'), CATDS: 2.8699790095599101E-2",903 nM
same,potency estimated from few doses,"PIK3CA; compound concentrations: 100 nM and 1000 nM (sheet 'Samples'), CATDS: 4.8537913419409703E-2",212 nM
Cl.Cl.NC(CNC(=O)c1cc(Br)c(-c2ccnc3[nH]ccc23)s1)c1ccccc1.NC(CNC(=O)c1cc(Br)c(-c2ccnc3[nH]ccc23)s1)c1ccccc1 (stereo not shown) [GSK1322949A],potency estimated from few doses,ICK; CATDS: 2.9774635875568601E-2,1230 nM
COc1cc[nH]c1/C=C1\C(=O)Nc2ccc(F)c(C#CC3(O)CCNCC3)c21.Cl [RO0282986-001],potency estimated from few doses,"DJA1; compound concentrations: 100 nM and 1000 nM (sheet 'Samples'), CATDS: 9.7728158080224396E-3",1450 nM
same,potency estimated from few doses,ICK; CATDS: 1.28060195349982E-2,593 nM
same,potency estimated from few doses,IRAK4; CATDS: 1.1177652842318E-2,889 nM
same,potency estimated from few doses,JAK1,391 nM
same,potency estimated from few doses,MAP4K1; CATDS: 1.0790478017061501E-2,1000 nM
same,potency estimated from few doses,"NQO2; compound concentrations: 100 nM and 1000 nM (sheet 'Samples'), CATDS: 1.2433043587811299E-2",644 nM
NCC(NC(=O)c1cc(-c2cn[nH]c2)c(-c2ccnc3[nH]ccc23)s1)c1ccccc1.NCC(NC(=O)c1cc(-c2cn[nH]c2)c(-c2ccnc3[nH]ccc23)s1)c1ccccc1.O=C(O)C(F)(F)F.O=C(O)C(F)(F)F (stereo not shown) [GSK1325775A],potency estimated from few doses,"ACVR1; compound concentrations: 100 nM and 1000 nM (sheet 'Samples'), CATDS: 3.5400947915422802E-2",1180 nM
c1cnn2ncc(-c3ccnc(Nc4ccc5c(c4)OCCO5)n3)c2c1 [GW806290X],potency estimated from few doses,CDK6; CATDS: 2.20968603607638E-2,1390 nM
same,potency estimated from few doses,ICK; CATDS: 0.106713874587666,50.6 nM
CS(=O)(=O)Nc1ccc(-c2ccnc3[nH]ccc23)cc1 [GSK993273A],potency estimated from few doses,ACAD11; [1],1040 nM
COc1ccc(Nc2nccc(-c3ccc(NC(=O)c4cc5cc(F)ccc5[nH]4)cc3)n2)cc1 [GSK1229496A],potency estimated from few doses,"JAK2; compound concentrations: 100 nM and 1000 nM (sheet 'Samples'), CATDS: 0.41035402481259398",584 nM
CNc1cc(-c2ccc3c(N)n[nH]c3c2)nc(N)n1 [GSK2224810A],potency estimated from few doses,ATR; [1],814 nM
same,potency estimated from few doses,NLK; [1],1610 nM
same,potency estimated from few doses,PIK3CA; [1],245 nM
CC(C)Oc1ccc2c(-c3ccnc(Nc4ccc(N5CCN(C)CC5)cc4)n3)cnn2n1 [GW696155X],potency estimated from few doses,CDC7; [1],1440 nM
same,potency estimated from few doses,NQO2; [1],1060 nM
same,potency estimated from few doses,ULK3; [1],290 nM
CS(=O)(=O)CCn1c(=O)c(Oc2ccc(F)cc2F)cc2cnc(NC3CCOCC3)nc21 [RO5027956-000],potency estimated from few doses,ACAD11; [1],1690 nM
same,potency estimated from few doses,JAK2; [1],65.6 nM
same,potency estimated from few doses,MAPKAPK2,15.9 nM
same,potency estimated from few doses,NLK; [1],55.9 nM
CS(=O)(=O)Nc1cccc(-c2ccc3c(NC(=O)C4CC4)n[nH]c3c2)c1 [SB-742864],potency estimated from few doses,"DJA1; compound concentrations: 100 nM and 1000 nM (sheet 'Samples'), CATDS: 0.110016860770891",1630 nM
O=C1N=C(NCCCc2ccccc2)S/C1=C\c1ccc2ncccc2c1 [RO4493941-000],potency estimated from few doses,"PIK3CA; compound concentrations: 100 nM and 1000 nM (sheet 'Samples'), CATDS: 0.11301780685695401",241 nM
COc1ccc(-c2cc3c(N)ncnc3o2)cc1 [GW642138X],potency estimated from few doses,CDK6; CATDS: 0.103985986158265,1700 nM
same,potency estimated from few doses,IRAK4; CATDS: 9.7145824911744297E-2,1950 nM
same,potency estimated from few doses,STK26; CATDS: 0.100922192371782,1800 nM
